Most compounds without a hit are left out; they make up all but 3.9% or so of the library.
HT1080-NT tox: qHTS for induction of synthetic lethality in tumor cells producing 2HG: qHTS for the HT-1080-NT fibrosarcoma cell line; AID 686970, 2013; Potency, µM (series often up to 46.1 µM), inactives show at the highest dose activity, negative = less viability, hits mostly cytotoxic; 360,000 compounds, 1.6% hits; HT-1080-NT fibrosarcoma viability, CellTiter-Glo ATP luminescence, 48 h;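 also: NT is the 2HG producing partner of a matched IDH1 knockdown line; 0% = DMSO-treated cells and -100% = media-only wells without cells; nearly all actives have a fitted effect of over 55% in size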
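Compounds were tested in concentration-response format on HT-1080-NT cells for 48 hours at 37 degrees C. Cell viability came from CellTiter-Glo luminescence; curves were classified by r2, response magnitude and activity.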
HT1080 IDH1KD tx: qHTS for induction of synthetic lethality in tumor cells producing 2HG: qHTS for the HT-1080-IDH1KD cell line; HT-1080 IDH1 knockdown viability, ATP luminescence, 48 h; Potency, µM (top dose mostly 46.1 µM), for inactives: top-dose activity, negative = toxicity, hits mostly cytotoxic; 360,000 compounds, 2% hits; AID 686971, 2013;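 also: 0% = DMSO wells and -100% = cell-free medium wells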
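CellTiter-Glo luminescence after 48 h compound exposure at 37 degrees C of IDH1-knockdown HT-1080 cells in 5% FBS RPMI. %Activity scaled between DMSO wells and cell-free media wells, with curves fitted and assigned curve classes.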
HepG2 tox: qHTS for Inhibitors of TGF-b: Cytotox Counterscreen. HepG2 CAGA-GFP viability, ATP luminescence, 18 h. Potency, µM (doses to about 46.1 µM), inactives show top-dose activity change, negative = cytotoxicity, hits mostly cytotoxic. 410,000 compounds, 0.76% hits
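CellTiter-Glo luminescence gave cytotoxicity after 18 hours at 37 degrees C. The cells were HepG2 CAGA-GFP in 1% FBS DMEM, stimulated with 500 pg/mL TGF-beta after compound addition. %Activity was normalised to no-cell wells (complete cell-killing) and DMSO (no toxicity), and curves were fitted and classified.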
TGFb inhibitor: qHTS for Inhibitors of TGF-b; 410,000 compounds, 1.2% hits; AID 588855, 2011; HepG2 CAGA-GFP TGF-b/SMAD3 reporter, GFP fluorescence, 18 h; TGF-beta stimulated, 500 pg/mL final; Potency, µM (highest dose often 46.1 µM), for the others: at the highest dose activity, negative = inhibition, most hits filed as inhibitors; also: % is scaled to controls: 0 for no effect and ±100 for the full control effect; nearly all actives have a fitted effect of over 65% in size
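First, reporter cells (HEPG2 CAGA-GFP) rested 2 h at 37 degrees C. Next, compounds were pinned in and TGF-beta added to 500 pg/mL final. After 18 h, GFP was imaged per cell and summed per well.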
ATXN2 expr inh: Primary qHTS for Inhibitors of ATXN expression; HEK-293 ATXN2-luciferase reporter, luminescence, 24 h; Potency, µM (titrated, usually from 57 µM), for the others: at the top dose activity change, negative = inhibition, usual class: inhibitors; 360,000 compounds, 0.72% hits; also: % is scaled to controls: 0 for no effect and ±100 for the full control effect; nearly all actives have a fitted effect of over 55% in size
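ATXN2-luciferase reporter cells (luciferase flanked by upstream and downstream ATXN2 gene portions) were treated 24 h at 37 °C with compounds at up to 57 uM. SteadyGlo luminescence gave expression; GF-AFC fluorescence gave viability.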
S2 tox: Viability Counterscreen for Primary qHTS for Inhibitors of ATXN expression; S2 cells (HEK-293 line with an ATXN2-luciferase reporter) viability, CellTiter-Fluor protease fluorescence, 24 h; Potency, µM (titrated, usually from 56.7 µM), most hits filed as cytotoxic; 400,000 compounds, 0.49% hits; AID 651635, 2014; also: nearly all actives have a fitted effect of over 40% in size
An asterisk follows results filed as active; i = inactive; ? = inconclusive; · = not tested or not shown; ! = a repeat was not active. Calls follow the shape of the dose curve; as a rule, active = well fitted curve in the direction sought with a large enough effect; inconclusive = small, poorly fitted or top-dose-only effect, or another doubt; inactive = no such curve, though single readings can be large; an effect the other way counts as inactive or inconclusive. Potency is read from the fitted curve at half-maximal effect.

SMILES | HT1080-NT tox | HT1080 IDH1KD tx | HepG2 tox | TGFb inhibitor | ATXN2 expr inh | S2 tox
CC(=O)NCCNc1nc(NC(C)C)nc2cc(-c3ccccc3)sc12 | -22% | -25% | -28% | -7% | -21% | i
O=C(O)c1ccc(NS(=O)(=O)c2cccc(S(=O)(=O)c3ccc(Cl)c(Cl)c3)c2)cc1 | 17% | 0% | 5% | -5% | -28% | i
O=C(CC(C(=O)O)c1ccc(Cl)cc1)c1ccc(Br)cc1 (stereo unspecified) | -1% | 1% | 10µM* | -4% | 15% | i
CSc1nnc(NC(=O)c2nc(S(=O)(=O)Cc3ccccc3)ncc2Cl)s1 | 21µM* | 23µM* | -157% | ? | ? | ·
COc1ccc(CCNc2nnc(Sc3nnnn3-c3ccccc3)s2)cc1OC | 3.5µM* | 2µM* | -19% | -17% | -28% | ?
CCOc1ccc(Cl)cc1-c1cc(C(=O)NCc2ccccc2)[nH]n1 | ? | ? | 0% | ? | -15% | i
CCOc1ccc(NCc2cccn2-c2nnc(N3CCC(C(=O)NCCCN4CC(C)CC(C)C4)CC3)s2)cc1 (stereo unspecified) | 21µM* | ? | -87% | ? | 32µM* | ?
Cc1ccc(P(=O)(c2ccc(C)cc2)[C@@H](NC(c2ccccc2)c2ccccc2)c2ccccc2)cc1 | 15µM* | 16µM* | · | · | ? | ?
CCCCNCC1C(Oc2ccc(Cl)cc2)C(=O)N1c1ccccc1C (stereo unspecified) | ? | 23µM* | 16µM* | 14µM* | -22% | i
Nc1nc(N)c2cc(Sc3ccc4ccccc4c3)ccc2n1 | 8.2µM* | 5.8µM* | -179% | 11µM* | ? | ?
CCCCC1CCC(C(=O)N2CC(=O)Nc3ccc(C)cc3C2c2ccc(F)cc2)CC1 (stereo unspecified) | · | · | -23% | 0% | 0% | ?
CCOC(=O)C1CCN(Cc2cc(Cl)c3ccccc3c2O)CC1 | ? | 26µM* | -3% | ? | -27% | ?
Cc1cccn2c(=O)c(/C=C(\C#N)C(=O)NC3CCS(=O)(=O)C3)c(Oc3ccccc3Cl)nc12 (stereo unspecified) | ? | ? | -26% | ? | -8% | i
Cc1c(N)nc(C(CC(N)=O)NCC(N)C(N)=O)nc1C(=O)NC(C(=O)NC(C)C(O)C(C)C(=O)NC(C(=O)NCCc1nc(-c2nc(C(=O)NCCCN[C@@H](C)c3ccccc3)cs2)cs1)C(C)O)C(O[C@@H]1O[C@@H](CO)[C@@H](O)[C@H](O)[C@@H]1O[C@H]1O[C@H](CO)[C@@H](O)[C@H](OC(N)=O)[C@@H]1O)c1cnc[nH]1 (stereo partly specified) | · | · | · | · | · | i
CCOc1ccccc1NC(=O)CN(c1cc(C)cc(C)c1)S(=O)(=O)c1c(C)noc1C | 15% | -2% | -27% | -19% | -5% | i
O=C(/C=C/c1ccc(O)c(O)c1)O[C@@H]1C[C@@](OC(=O)/C=C/c2ccc(O)c(O)c2)(C(=O)O)C[C@@H](O)[C@@H]1O | · | · | · | · | 6% | i
CC1(C)SC(=S)N(/N=C/c2ccccc2)C1N(O)C(=O)Nc1ccc([N+](=O)[O-])cc1 (stereo unspecified) | ? | ? | 11µM* | ? | -27% | i
O=C1OC(c2ccccc2)C2(CCCC2)C(=O)C12CCCC2 (stereo unspecified) | 5% | -4% | -14% | 0% | -17% | i
Cc1cc2nc(/C=C/c3nc4cc(C)c(C)cc4[nH]3)[nH]c2cc1C | -4% | -9% | 0% | -10% | · | ·
Cc1ccc(O)c(/C=N/NC(=O)Cc2ccc(Cl)cc2)c1 | ? | 13µM* | -43% | ? | · | i
Nc1nc(Cl)cc(N2CCC(c3cc(-c4ccc(Cl)cc4)n[nH]3)CC2)n1 | 22µM* | 11µM* | 11µM* | 11µM* | 25µM* | ?
CCN(CC)CCOC(=O)c1ccc(N)cc1Cl | · | · | · | · | · | i
CC(=O)Nc1ccccc1-c1nc(CNC(=O)c2cc(C)ccc2C)c(C)o1 | · | · | · | · | · | i
COc1ccc(Nc2nc3ccccc3c(=O)s2)c(OC)c1 | -1% | 4% | 13% | 21% | 5% | ?
Cc1nc2cc(NC(=O)[C@@H]3C[C@@H](Sc4ccccn4)CN3Cc3ccc4c(c3)OCCO4)ccc2s1 | · | · | · | · | · | i
SMILES | HT1080-NT tox | HT1080 IDH1KD tx | HepG2 tox | TGFb inhibitor | ATXN2 expr inh | S2 tox
O=S(=O)(NCCc1csc(-c2ccc(F)cc2)n1)c1ccc(F)cc1F | · | · | -28% | ? | ? | i
COC(=O)C1=CN(c2ccc3c(c2)OCO3)C(N)=C(C#N)C1c1cccc(F)c1 (stereo unspecified) | 3.7µM* | 1.8µM* | · | · | · | ·
O=C(NNc1ccc([N+](=O)[O-])cc1[N+](=O)[O-])c1ccco1 | 18µM* | ? | -34% | ? | ? | ?
CNC1CCC(N(Cc2cccc(-c3ccncc3)c2)C(=O)c2sc3ccccc3c2Cl)CC1 (stereo unspecified) | · | · | · | · | 24µM* | ·
COCCN1Cc2cccc(C(=O)Nc3cccc(-c4nc5ccccc5[nH]4)c3)c2C1=O | -52% | 16µM* | -2% | 32% | ? | ?
CC#Cc1cc2c(cc1O)CCC1C2CCC2(C)C(O)CCC12 (stereo unspecified) | 8.2µM* | ? | -1% | ? | 4% | ?
COc1ccc(-c2nc3ccc(C4=NNC(=O)CC4C)cc3[nH]2)cc1 (stereo unspecified) | · | · | · | · | 63% | ?
Oc1ccc(NC(=S)N=Nc2c(O)[nH]c3ccc(Br)cc23)cc1 | ? | 21µM* | 22µM* | ? | ? | ?
O=C(c1cccc(S(=O)(=O)N2CCN(c3ccc(F)cc3)CC2)c1)N1CCCC(C(F)(F)F)C1 (stereo unspecified) | 16µM* | ? | -17% | ? | ? | i
CCc1ccccc1NNC(=O)c1snnc1C | 12µM* | ? | -15% | ? | -13% | i
CCOc1ccc(CCNC(=O)c2c3c(nc4ccccc24)C(=O)N(C2CCCCC2)C3)cc1 | · | · | -16% | 9% | · | ·
COc1ccc(C2NCCc3c2[nH]c2ccccc32)cc1CSc1nc2ccccc2s1 (stereo unspecified) | 23µM* | 23µM* | -91% | ? | -34% | i
CC(O)(COc1ccccc1)c1ccc2c(c1)CN(Cc1cccc3cccnc13)CCO2 (stereo unspecified) | · | · | · | · | · | i
Cc1ccc(C(=O)N(Cc2ccc(N(C)C)cc2)CC2CCCO2)cc1 (stereo unspecified) | · | · | -13% | -16% | · | ·
O=C1ON=C(c2ccccc2)/C1=C/c1ccc(-c2ccccc2[N+](=O)[O-])o1 | -23% | ? | -37% | 20µM* | 8% | i

Source: PubChem
